Laboratory results taken from PubChem BioAssay AID602293 (National Center for Advancing Translational Sciences (NCATS), 2012).
Hit rate of the full screen: of about 1,300 compounds, about 30 (2%) were called active. Inconclusive results (about 10%) are left out. The call rests on the fitted dose curve; in most records, active means well fitted inhibition curve with a large enough effect; inconclusive means small, poorly fitted or top-dose-only effect; inactive means flat fitted curve, though single readings scatter. The entries come from a sample that favours actives as a whole.

Experiment: qHTS for antagonists of the Thyroid Stimulation Hormone Receptor: Hit Validation in HTRF Activity in a Luteinizing Hormone Receptor Cell Line
Settings: LHR-expressing cell line, cAMP HTRF, antagonist mode; series mostly up to 58 µM; activity change, negative = inhibition: at the top concentration
Excerpt: The thyroid-stimulating hormone receptor (TSHR) is a member of the 7 trans-membrane-spanning receptor (7TMR) family of cell surface receptors. TSHR-mediated hyperthyroidism is important in thyroid pathology. The development of small molecule antagonists of TSHR may lead to therapeutic approaches for TSHR-mediated hyperthyroidism caused by constitutively activating mutations or stimulating auto-antibodies associated with Graves' disease. Graves' disease is the leading cause of hyperthyroidism and is caused by autoantibodies that stimulate TSHR (TsAbs) causing thyroid growth and unregulated overproduction of thyroid hormones and existing treatments have liabilities (agranulocytosis). In addition, TSHRs are known to be expressed in multiple extrathyroidal tissues including bone, brain, kidney, testis, fat and cells of the immune system but the role of the TSHR in these tissues is not clear. Therefore, TSHR antagonists/inverse agonists could be used as probes of extrathyroidal TSHR function. Finally, TSHR inverse agonists, which are a subclass of antagonists that inhibit agonist-independent (or basal or constitutive) TSHR signaling, could be used to inhibit TSH-independent signaling in patients with recurrent or metastatic thyroid cancer who are receiving thyroid hormone to suppress TSH.
In collaboration between scientist from the NCGC and the NIDDK, a miniaturized HTRF high-throughput screen was developed. It's a cell based assay, where an anti cAMP antibody contains a fluorescent cryptate tag (excitation 337 nm; emission 620 nm) and the acceptor is cAMP-d2 (excitation 620 nm; emission 665 nm). When antibody and cAMP-d2 interact and are excited by a 337 nm light, a FRET occurs resulting in emission at 665 nm. The assay is competition between cAMP-d2 and cAMP (from the cell lysate). The homogeneous protocol allows for one step dispense after stimulation that is automation friendly. In order to confirm specificity of the compounds to the TSHR, a confirmatory assay was conducted on a similar family member, the Luteinizing Hormone (LH) receptor, transfected into a HEK 293 cell line, using an orthogonal detection technology to measure cAMP stimulation: antibody-based Homogeneous Time Resolved Fluorescence (HTRF).
NIH Chemical Genomics Center [NCGC]
NIH Molecular Libraries Probe Centers Network [MLPCN]
Assay Provider: Marvin Gershengorn, NIDDK
Homogeneous Time Resolved Fluorescence (HTRF) cAMP Assay. HEK 293 cells stably transfected with a vector containing the LH receptor and maintained under hygromycin selection were obtained from the laboratory of Dr. Marvin Gershengorn. Compounds were assayed using a HTRF cAMP detection kit (Cisbio) on the LH receptor transfected cell line. Briefly, 750 cells were plated in 2.5 ul/well of complete media (DMEM containing 10 % FCS, and 100 uM RO 20-1724) in 1536 well solid bottom white plates and 23 nl/well compound in DMSO solution or controls was added. Following 30 minute incubation at room temperature, 2.5 ul/well of labeled d2 cAMP and 2.5 ul/well of anti-cAMP antibody (both diluted 1:20 in lysis buffer) were added to each well using a flying reagent dispenser (Aurora Discovery, San Diego) . Plates were measured using the Envision plate reader (PerkinElmer, Boston, MA) with excitation at 330 nm and emissions of 615 nm and 660 nm.
On the % scale 0 is the no-effect control and ±100 the full control effect; potency means the concentration at half of the fitted maximal effect.

Activity change, negative = inhibition, inactive:
Cc1cc(-n2c(C)cc(C(=O)CSc3[nH]c(=O)cc(C(F)(F)F)c3C#N)c2C)no1 2.79%, CCOC(=O)Cc1csc(NC(=O)COc2ccc(N(C)S(=O)(=O)c3cccs3)cc2)n1 -4.36%, O=S1(=O)C=C(Sc2nc3cc(Cl)ccc3o2)c2ccccc21 -7.43%, Clc1ccc(CCNc2ncnc3nc[nH]c23)cc1 -2.95%, Cc1cccc(NC(=O)c2ccc(Cl)c(S(=O)(=O)N3CCc4ccccc43)c2)n1 -9.41%, Cc1ccc(NS(=O)(=O)c2cc(C(=O)Nc3cccc([N+](=O)[O-])c3)ccc2C)cc1 -4.12%, Cc1csc(NC(=O)c2cc3c(C)nn(Cc4ccccc4Cl)c3s2)n1 -3.84%, Cc1ncsc1CCOC(=O)C1C2CC3CC(C2)CC1C3 (configuration not stated) -1.68%, COc1ccc(OC)c(NC(=O)c2cc(S(=O)(=O)NCc3ccco3)ccc2F)c1 -2.65%, Cc1ccc(C)c(N2CCN(C(=O)C(Cc3ccccc3)n3cccc3)CC2)c1 (configuration not stated) -3.11%, COc1ccccc1N1CCN(c2nc(C)nc3c2oc2ccccc23)CC1 1.31%, CCCc1nnc(NC(=O)c2nc(S(=O)(=O)Cc3ccc(C)cc3)ncc2Cl)s1 -2.21%, CC(Sc1nn(-c2ccc(F)cc2)c(=S)s1)C(=O)c1c(N)n(C)c(=O)n(C)c1=O (configuration not stated) -2.58%, CC1=NN(C(N)=S)C(=O)C1N=Nc1ccc(Cl)cc1Cl (configuration not stated) -0.667%, Cc1c(Cl)sn(-c2ccc(Cl)cc2)c1=O -7.13%, O=C(Nc1ccc(SC(F)F)cc1)c1ccc2c(=O)n3c(nc2c1)CCC3 -2.9%, O=S(=O)(Nc1cc(Cl)ccc1-n1cncn1)c1cc(Br)ccc1Br -0.878%, COc1cc([N+](=O)[O-])cc(/C=C2/SC(=S)N(Cc3ccccc3)C2=O)c1O -3.99%, N#C/C(=N\Nc1cccc([N+](=O)[O-])c1)C(=O)c1ccc(Br)cc1 -1.57%, CC1CCc2nc(NC(=O)CSc3nc4ccccc4o3)sc2C1 (configuration not stated) -3.41%, COc1ccc(NS(=O)(=O)c2ccc3c(c2)Cc2ccccc2-3)cn1 1.94%, CC(C)C[C@H](N)c1nnc(S(=O)(=O)Cc2ccc(F)cc2)o1 -0.792%, O=C(NC1C2CC3CC(C2)CC1C3)c1ccc2c(c1)OCO2 (configuration not stated) 1.26%, O=C(Nc1ccccc1Cl)/C(Cl)=C(\Cl)S(=O)c1ccccc1 (configuration not stated) -22.7%, COC(=O)CCN(Cc1cc(OC)ccc1OC)S(=O)(=O)c1ccccc1Br 1.58%, O=C(Nc1nc(-c2ccc(F)cc2)cs1)C1CCN(C(=O)c2ccc(F)cc2)CC1 -5.39%, Cc1cc(OCc2cc(C(=O)N(C)C(C)c3ccccn3)no2)cc(C)c1Cl (configuration not stated) 0.705%, COc1ccc(CN(C)C(=O)COC(=O)c2ccc(-c3ccccc3)cc2)c(OC)c1OC -1.51%, CCOc1cc(C(=S)N2CCOCC2)ccc1OC(=O)c1ccccc1 -1.14%, O=C(OCCc1cc2ccccc2c(=O)o1)c1ccccc1C(F)(F)F -0.186%, COC(=O)Cn1c(=NC(=O)CSC(C)=O)sc2ccccc21 -1.47%, O=S(=O)(Nc1ccc2cn[nH]c2c1)c1cc(Br)ccc1Br -0.271%, COc1ccc(-c2nc(CS(=O)CC(=O)NCc3ccccc3)c(C)o2)cc1OC (configuration not stated) 0.304%, COc1ccc(S(=O)(=O)Nc2ccccc2C(=O)Nc2nc(-c3ccc(F)cc3)cs2)cc1OC -2.16%, COc1ccc(S(=O)(=O)Nc2ccc(C)cc2)cc1N(C)S(=O)(=O)c1ccc(Cl)cc1 -3.51%, Nc1nc(SCc2ccccc2Cl)ns1 2.13%, CCCCNc1c(-c2cccc(-c3ccc(OC)cc3)c2)nc2ccc(C)cn12 -0.0927%, O=C(CSc1nc2cc(Cl)c(Cl)cc2[nH]1)c1ccc2c(c1)OCO2 2.41%, Cc1cccc(/C=C/C(=O)c2cc(Br)ccc(=O)c2O)c1 -0.0449%, O=C(CN1C(=O)NC2(CCCCCC2)C1=O)N1CCC(Cc2ccccc2)CC1 -0.781%, COC(=O)c1ccc(-c2noc(CN(C)CCC3CCCCO3)n2)cc1 (configuration not stated) -0.562%, CCCCNC(=O)c1sc(=S)n2c1[nH]c(=O)c1ccccc12 -0.118%, O=C(Nc1nc2c(s1)CCCC2)c1ccc2ncsc2c1 -6.37%, CC1(C)CC2(CCCN3C(=O)CSC32)CCS1 (configuration not stated) -0.704%, Cc1ccc(CS(=O)(=O)c2ncc(Cl)c(C(=O)Nc3nnc(C(C)C)s3)n2)cc1 -6.84%, COc1cccc(-c2nc(-c3ccc(NC(=O)c4cccnc4)cc3)no2)c1 -3.43%, CC1Cc2ccccc2N1C(=O)COC(=O)/C=C/c1ccc(F)cc1 (configuration not stated) -0.809%, Cc1onc(-c2ccccc2Cl)c1C(=O)NC(=S)Nc1ccc(C(C)C)cc1 -0.899%, Clc1ccc(CSc2nnc(CNc3cccc(Cl)c3)o2)cc1 0.688%, CCCCCCSc1nsc(NC(C)=O)n1 2.54%, COc1ccc(CCNc2ncnc3c2[nH]c2cc(OC)c(OC)cc23)cc1OC -3.52%, Cc1c(C(=O)NCc2ccc3c(c2)OCO3)sc2nc(-c3ccccc3)cn12 0.0777%, O=C(Oc1c(Br)cc([N+](=O)[O-])cc1Br)c1cccnc1 1.3%, CCCCOc1ncnc2c1[nH]c1ccccc12 -2.8%, O=Cc1c[nH]c2ccc(C(=O)c3ccccc3)cc12 -1.03%, C/C(=N\Nc1cc(C)nc(-c2ccccc2O)n1)c1ccccc1 0.625%, COc1cccc(CN(C)C(=O)c2ccc(OCC(=O)Nc3cccc(C(F)(F)F)c3)c(OC)c2)c1 -0.547%, O=C(O)/C=C/c1ccc(S(=O)(=O)Nc2ccccc2C(=O)Nc2ccc(F)cc2)cc1 -0.301%, O=C(OCn1ncc(Cl)c(Cl)c1=O)c1cccc(C(F)(F)F)c1 -0.844%, CC(C)N(Cc1ccccc1)C(=O)COC(=O)c1cnc(Cl)c(Cl)c1 -3.98%, CCOC(=O)c1ccc(NC(=O)c2nc(S(=O)(=O)Cc3ccccc3)ncc2Cl)cc1 -2.38%, CCCCCCSc1ccc(-c2nc3ccc(Cl)cn3c2NCCCC)cc1OC -1.07%, COc1ccc(Cc2nc(C(=O)Nc3ccc(Cl)cc3)cs2)cc1 -1.91%, COc1cc2sc3ccc(-c4ccc(CN5CCOCC5)cc4)cc3c(=O)c2cc1OC -5.62%, O=C(Nc1cccc(Cl)c1)Nc1ccc(Br)cc1F -5.11%, O=S(=O)(c1ccc(SCc2ccc(Cl)cc2)nc1)N1CCCC1 -7.02%, Cc1cccc(N2CCN(S(=O)(=O)c3ccc4c(c3)NC(=O)CS4)CC2)c1C -1.48%, O=S(=O)(Nc1cccc(-c2cn3cccnc3n2)c1)c1ccc(-c2ccccc2)cc1 -0.336%, O=C(NCCC1=CCCCC1)C(=O)NCC1OCCCN1S(=O)(=O)c1ccccc1 (configuration not stated) 3.6%, COc1ccc(N2CCN(C(c3nnnn3CCc3ccccc3)C(C)C)CC2)cc1 (configuration not stated) -0.511%, COc1ccc2cc(/C=C3\SC(=S)NC3=O)c(N3CCOCC3)nc2c1 -2.49%, COc1ccc(CCNC2=C(Cl)C(=O)N(CCc3ccccc3)C2=O)cc1OC -9.23%, O=C1S/C(=C\c2ccc(O)c([N+](=O)[O-])c2)C(=O)N1c1ccccc1Cl 0.191%, c1ccc2c(CSc3ncnc4nc[nH]c34)cccc2c1 1.84%, CN(c1cccc(NC(=O)c2ccc(Cl)c(S(=O)(=O)Nc3ccccc3)c2)c1)S(C)(=O)=O 1.14%, COc1ccc(/C=N/NC(=O)c2ccoc2C)cc1COc1c(C)cccc1C -7.58%, N#C/C(=N\Nc1ccc(Cl)c(Cl)c1)C(=O)C1CC1 -0.632%, COc1cc(/C=C(\C#N)c2ccccn2)ccc1OCc1ccc(Cl)cc1 -1.94%, Cc1cccc(CSCCNC(=O)c2ccc(N(C)S(=O)(=O)c3ccccc3)cc2)c1 -1.47%, Cc1sc2ncnc(N3CCN(CCOc4ccc(Cl)cc4)CC3)c2c1C -1.63%, Cc1ccc(-c2nc3ccc(C(=O)O)cc3nc2-c2ccc(C)cc2)cc1 -1.76%, CC1CCN(c2ccccc2NC(=O)c2cc([N+](=O)[O-])ccc2N2CCOCC2)CC1 -3.69%, COc1ccc(-c2csc(NC(=O)c3ccccc3NS(=O)(=O)c3ccc(F)c(F)c3)n2)cc1 -3.22%, Cc1ccc(S(=O)(=O)Nc2ccccc2N2CCCCC2)cc1 -4.31%, CCc1ccc(-c2cc(C)no2)cc1S(=O)(=O)N1CCN(c2ccccn2)CC1 -2.05%, COc1ccc(CNC(=O)C(C)OC(=O)c2cccs2)cc1 (configuration not stated) -2.06%, COc1ccc(-n2ncc3c(N(C)C4CCCCC4)ncnc32)cc1 -3.61%, CC1Cc2ccccc2N1C(=O)COC(=O)/C=C/c1cccc(F)c1 (configuration not stated) -1.41%, CC1=NN(C(N)=S)C(=O)C1N=Nc1c(Br)cc(Br)cc1Br (configuration not stated) 1.89%, Cc1ccc(C)c(N2CCN(C(=O)CCS(=O)(=O)c3ccc4c(c3)CCN4C(=O)C3CC3)CC2)c1 0.0752%

Potency, active:
CC1=C/C(=N\OS(=O)(=O)c2ccccc2)C(C)=CC1=O 30.1 µM, Cc1cccc(N(C(=O)c2nsc(Cl)c2Cl)C(C(=O)NC2CCCC2)c2ccc(O)cc2)c1C (configuration not stated) 12 µM, CCC1CCCCN1S(=O)(=O)c1ccc(NC(=O)c2nc(S(C)(=O)=O)ncc2Cl)cc1 (configuration not stated) 30.1 µM, COc1ccc(-c2cc(-c3nc4ccccn4c3NCc3ccccc3)ccc2OC)cc1 9.53 µM, O=C1C(SCCO)=C(SCCO)C(=O)c2ccccc21 26.9 µM, CCn1nc(C)cc1-c1nnc(Sc2ncc([N+](=O)[O-])s2)n1C 37.9 µM, COc1ccc(NC(=O)/C(Cl)=C(/Cl)S(=O)Cc2ccccc2Cl)cn1 (configuration not stated) 37.9 µM, O=[N+]([O-])c1c(Nc2cccc(O)c2)cc(Cl)c2nonc12 30.1 µM, CC1=CC(=O)C(C(C)C)=C/C1=N/OS(=O)(=O)c1ccccc1 21.3 µM, O=C(Nc1ccc(Cl)c(S(=O)(=O)N2CCOCC2)c1)c1ccc(OCC2CCCO2)cc1 (configuration not stated) 37.9 µM, CCS(=O)(=O)c1ncc(Cl)c(C(=O)Nc2ccc(S(=O)(=O)N(C)c3ccccc3)cc2)n1 42.6 µM, CCC(=O)NC1=C(Cl)C(=O)C(NC(=O)CC)=C(Cl)C1=O 30.1 µM
